# According to PMC5540273 (PLoS ONE, 2017):
# System: TYRO3
# Settings: concentration: 1 μM, replicates: in singlicate; n = 1
# 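Note: KINOMEscan kinase panel screen.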
row,Structure (SMILES),%Inh [%]
1,CS(=O)(=O)c1ccc(-c2c(-c3ncn[nH]3)sc(N3CCOCC3)c2C#N)cc1,0
2,CCn1c(-c2cccnc2O)nc2cnccc21 [SB-736715],0
3,Cc1cc(-c2ccc3c(c2)CC[C@@H](N[C@@H](C)c2ccccc2)C3)cnc1N.Cl [GW412617],17
4,COc1ccccc1CNC(=O)c1cc(C(=O)c2ccccc2C)c[nH]1 [GSK364507],15
5,Cc1cccc(-c2nc(-c3ccc(S(C)(=O)=O)cc3)sc2-c2ccnc(NCCc3ccccc3)c2)c1,0
6,CC(=O)Nc1nc2cnc(Nc3cc(NC(=O)c4cccc(CCC#N)c4)ccc3C)nc2s1,1
7,Cc1cccc(-c2nc(C)cc(Nc3ccncc3)n2)n1 [GSK257997],21
8,CS(=O)(=O)c1ccc(-c2nc3n(c2-c2ccncc2)CCC3)cc1 [SKF-105942],0
9,Cl.c1ccc(-c2n[nH]cc2-c2ccnc(-c3ccc(CN4CCOCC4)cc3)c2)nc1 [GW776245],0
10,Nc1ncnc2[nH]c(-c3ccccc3)nc12 [AH5015],0
11,O=C(O)COc1ncnc2cc(-c3ccc4[nH]ncc4c3)sc12,0
12,COc1cc2ncn(-c3cc(OCC4CCCO4)c(C(N)=O)s3)c2cc1OC (centres unmarked) [GSK204607],0
13,Cc1ccc(NC(=O)Nc2cc(C(C)(C)C)nn2-c2ccccc2)cc1 [GSK1014915],7
14,Cc1cccc(-c2nc(Nc3ccc4[nH]ncc4c3)c3ccccc3n2)n1 [GW857175],0
